PubChem BioAssay AID488969 (Vanderbilt High Throughput Screening Facility, 2010)
Over roughly 110,000 compounds, “z-score” has its median near -0.1; the highest 2% begin near 2. The sample holds the highest values, similar compounds and a random draw of the others, so the mix is not that of the screen. The source made the active and inactive calls.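 Rule for the calls: active = z-score in the third read window above 3 or below -3; inactive = the rest.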

Biological target: Metabotropic glutamate receptor 8 (Rattus norvegicus) (UniProt P70579)
Sequence (P70579 whole entry, looked up): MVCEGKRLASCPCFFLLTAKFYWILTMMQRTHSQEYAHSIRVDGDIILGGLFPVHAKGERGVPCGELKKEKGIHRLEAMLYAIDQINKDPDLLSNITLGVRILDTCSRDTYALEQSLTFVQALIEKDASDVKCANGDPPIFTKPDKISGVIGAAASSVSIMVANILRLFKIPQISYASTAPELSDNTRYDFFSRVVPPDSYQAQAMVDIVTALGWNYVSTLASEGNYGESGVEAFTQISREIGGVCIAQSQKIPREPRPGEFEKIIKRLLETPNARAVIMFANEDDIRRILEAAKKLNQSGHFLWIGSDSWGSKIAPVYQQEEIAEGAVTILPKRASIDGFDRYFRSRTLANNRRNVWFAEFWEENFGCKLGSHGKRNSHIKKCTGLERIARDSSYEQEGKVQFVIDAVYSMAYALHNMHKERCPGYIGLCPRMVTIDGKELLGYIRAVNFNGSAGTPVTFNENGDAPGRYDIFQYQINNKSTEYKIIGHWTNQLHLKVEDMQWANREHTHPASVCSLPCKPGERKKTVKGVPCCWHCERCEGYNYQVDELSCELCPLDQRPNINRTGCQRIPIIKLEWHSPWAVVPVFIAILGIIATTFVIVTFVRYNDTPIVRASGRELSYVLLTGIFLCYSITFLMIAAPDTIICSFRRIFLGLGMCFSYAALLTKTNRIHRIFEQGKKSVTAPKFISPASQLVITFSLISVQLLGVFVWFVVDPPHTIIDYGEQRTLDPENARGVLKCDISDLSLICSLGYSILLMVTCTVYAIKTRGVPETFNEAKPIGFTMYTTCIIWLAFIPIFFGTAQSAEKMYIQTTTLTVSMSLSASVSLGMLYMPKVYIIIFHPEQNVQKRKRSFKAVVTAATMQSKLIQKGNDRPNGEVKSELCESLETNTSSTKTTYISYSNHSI
Test: rat mGluR8 modulators via GIRK flux, primary screen, cell-based, thallium flux, HTS (AID 488969)
Conditions: HEK293 rat mGluR8, GIRK (G protein-gated inwardly rectifying potassium channel) thallium flux, FluoZin2; at 10 µM; stronger effect = higher value; submaximal glutamate (EC20) added with thallium

Point of comparison: `COCC(=O)Nc1cccc2ccccc12`, z-score 0.3. Against it:
- COc1ccc(NC(=O)/C(=C/c2ccc3c(c2)OCO3)NC(C)=O)cc1 — lower, -0.031
- COC(=O)C1=C(C)OC(N)=C(C#N)C1c1ccccc1 (configuration not stated) — lower, -0.92
- CC(=O)C1=C(c2ccccc2)OC(N)=C(C#N)C1c1ccc(O)cc1 (configuration not stated) — lower, -0.487
- CC(C)c1nc(C#N)c(NCCCn2ccnc2)o1 — higher, 0.481
- N#C/C(=C(/O)C(Cl)c1ccccc1)c1nc2ccccc2s1 (configuration not stated) — lower, -0.476
- CCN(CC)C(=O)CSc1nnc(CCNC(=O)OC(C)(C)C)o1 — higher, 0.491
- Cc1ccc(C)c(NC(=O)CSc2nnc(CCNC(=O)OC(C)(C)C)o2)c1 — higher, 0.761
- Cc1ccc(NC(=O)CSc2nnc(CCNC(=O)OC(C)(C)C)o2)c(C)c1 — higher, 2.11
- Cc1ccc(NC(=O)CSc2nnc(CCCCCNC(=O)OC(C)(C)C)o2)c(C)c1 — higher, 0.493
- CC(C)(C)OC(=O)NCCc1nnc(SCC(N)=O)o1 — lower, -0.0953
- C=C(C)CSc1nnc(CCNC(=O)OC(C)(C)C)o1 — higher, 2.19
- COc1ccc(CNC(=O)C2CCCN(c3nc4ccccc4o3)C2)c(OC)c1 (configuration not stated) — lower, 0.18
- Cc1ccc(C)c2[nH]c(=O)c(C(c3nnnn3Cc3ccccc3)N3CCc4ccccc4C3)cc12 (configuration not stated) — lower, -0.148
- COc1ccccc1-n1c(SCC(=O)N2CCc3ccccc32)nc2c(c1=O)SCC2 — lower, -0.558
- O=c1[nH]c2ccccc2n1C1CCCCC1 — lower, -1.04
- CCCn1c(=O)[nH]c2ccccc21 — lower, -0.219
- C=CCOc1ccc(CNn2c(C)n[nH]c2=S)cc1OC — lower, 0.17
- CC(C)NC(=O)C1CCN(C(=O)C(C(=O)c2ccccc2)n2cc(Cl)ccc2=O)CC1 (configuration not stated) — higher, 0.609
- COc1ccc(/C=N/NC(=S)Nc2ccccc2)cc1COc1ccccc1F — lower, -0.0868
- C=CCNC(=S)Nc1ccc(F)cc1F — lower, -0.172
- CCCCNC(=O)C(=O)N/N=C/c1cccc(Br)c1 — higher, 0.475
- COc1ccc(/C=N/NC(=S)Nc2ccccc2)cc1COc1ccc(F)cc1F — lower, -0.047
- C=CCNC(=S)Nc1ccc(Br)cc1F — lower, -0.377
- COc1ccccc1NC(=S)N/N=C/c1cccc(C)c1 — higher, 0.651
- Cc1ccc(NC(=S)N/N=C/c2ccc(Cl)c([N+](=O)[O-])c2)cc1 — lower, -0.0758
- O=C(CCC(=O)Nc1ccccc1Cl)N/N=C/c1ccccc1 — lower, -0.0425
- Cc1cccc(N(C(=O)c2sc(C)nc2C)C(C(=O)NCc2ccco2)c2ccccc2)c1 (configuration not stated) — lower, -1.18
- COC(=O)C1=C(C)NC(=O)NC1c1ccccc1 (configuration not stated) — lower, -0.341
- OC(COCC(F)(F)C(F)(F)C(F)(F)C(F)F)Cn1c2ccccc2c2ccccc21 (configuration not stated) — lower, 0.164
- CCOc1ccc2nc(SCc3ccccc3C#N)sc2c1 — lower, -0.141
- Fc1ccccc1N1CCN(CC2CC3C=CC2C3)CC1 (configuration not stated) — lower, -0.343
- Cc1noc2c1C(c1ccc(N(C)C)cc1)C1=C(CC(C)(C)CC1=O)N2 (configuration not stated) — lower, -0.142
- CN(CCC#N)C(=S)Nc1ccc(Oc2ccccc2)cc1 — lower, -0.139
- Cc1ccc(-c2ccc(SCC(=O)c3ccccc3)nn2)cc1 — lower, 0.138
- O=C(Nc1ccon1)c1ccc(Br)o1 — lower, -0.216
- C=CCn1c(NC(=O)CC)c(C(=O)OCC)sc1=S — lower, -0.979
- COc1ccc(N=C2C(=Nc3ccc(OC)cc3)N(c3ccc(OC)cc3)C(=S)N2C)cc1 — lower, -0.0804
- Cc1nn(C(C)C(=O)NCc2ccccc2)c(C)c1[N+](=O)[O-] (configuration not stated) — higher, 0.375
- Cc1nc2ccccn2c1-c1nnco1 — lower, 0.116
- CCOC(=O)/C(N=Nc1c(Br)cc(Br)cc1Br)=C(\C)O — lower, 0.239
- CN1CCN(C(=S)NC(=O)/C=C/c2cccc3ccccc23)CC1 — higher, 2.03
- O=C(Nc1ccccc1C(F)(F)F)Nc1cccc2ccccc12 — higher, 0.33
- Cc1ccc(/C=C/C(=O)NC(=S)N2CCN(C)CC2)cc1 — lower, -0.241
- CCN1CCN(C(=O)Nc2cccc3ccccc23)CC1 — lower, -0.222
- O=C(Nc1cccc2ccccc12)N1CCN(c2ccccc2)CC1 — lower, -0.177
- CN1CCN(C(=S)NC(=O)/C=C/c2ccccc2)CC1 — higher, 0.401
- CCc1cc(=O)oc2cc3oc(C)c(C)c3cc12 — lower, -0.296
- Cc1c(C(=O)NCC2COc3ccccc3O2)oc2ccc(S(=O)(=O)N(C)C3CCCCC3)cc12 (configuration not stated) — lower, -0.0918
- CC(=O)CCc1oc2ccc(NC(C)=O)cc2c1-c1ccc(C)o1 — lower, -0.484
- COCCN(C(=O)COc1ccccc1)c1nnc(-c2cccnc2)s1 — lower, -0.132
- CC(=O)C(C)Oc1ccc2c3c(c(=O)oc2c1C)CCCC3 (configuration not stated) — lower, -1.13
- COc1ccc(NC(=O)CN(c2ccc(C)cc2)S(=O)(=O)c2c(C)nn(C)c2C)cc1OC — lower, -0.248
- Cc1cccc2sc(NC(=O)C3CCCO3)nc12 (configuration not stated) — lower, -0.212
- Cc1ccc(CNC(=O)c2ccc3c(=O)n(CCCN4CCCC4=O)c(=S)[nH]c3c2)cc1 — lower, -0.167
- O=C(NCCN1CCCC1)c1ccc2c(=O)n(CCc3ccccc3)c(=O)[nH]c2c1 — higher, 1.17
- O=C(NCCCN1CCCCC1)c1ccc2c(=O)n(CCc3ccccc3)c(=O)[nH]c2c1 — higher, 1.16
- O=C(NCc1cccnc1)c1ccc2c(=O)n(CCCN3CCCC3=O)c(=S)[nH]c2c1 — lower, -0.116
- CC1CCCCN1CCCNC(=O)c1ccc2c(=O)n(CCc3ccccc3)c(=O)[nH]c2c1 (configuration not stated) — higher, 2.93
- CC1CCCCN1CCNC(=O)c1ccc2c(=O)n(CCc3ccccc3)c(=O)[nH]c2c1 (configuration not stated) — lower, 0.188
- O=C(NCCCN1CCOCC1)c1ccc2c(=O)n(CCc3ccccc3)c(=O)[nH]c2c1 — higher, 1.15
- O=C(N/N=C/c1ccc(O)cc1)/C(=C/c1ccccc1)CCO — lower, -0.0513

For `CC1=C(n2nnc3ccccc32)C(c2ccccc2)C(C#N)=C(N)O1` (configuration not stated), the z-score was 3.38 (active).
`O=c1[nH]c2ccccc2n1CCC1CCCCC1` was tested, and the z-score was 5.05 (active).
For `Fc1cccc(/C=N/NC(=S)Nc2ccccc2Cl)c1`, the z-score was 11.2 (active).
`Fc1ccc(NC(=S)N/N=C/c2ccc(F)c(F)c2)c(F)c1` was tested, and the z-score was 13 (active).
For `Fc1ccc(/C=N/NC(=S)Nc2ccc(Cl)cc2)cc1F`, the z-score was 6.19 (active).
`Fc1ccc(NC(=S)N/N=C/c2cccc(Br)c2)c(F)c1` was tested, and the z-score was 3.61 (active).
With `CN1CCN(C(=O)Nc2cccc3ccccc23)CC1` the z-score was 3.3 (active).
In the case of `NC(=O)Nc1cccc2ccccc12`, the z-score is reported as 4.53 (active).
For `O=C(NCc1ccccc1)c1ccc2c(=O)n(CCCN3CCCC3=O)c(=S)[nH]c2c1`, the z-score was 4.92 (active).
For `CC1CCN(CCCNC(=O)c2ccc3c(=O)n(CCc4ccccc4)c(=O)[nH]c3c2)CC1`, the z-score was 4.09 (active).
